The nature of test [1]: E. coli DRC41 culture turbidity changes, primary screen, E. coli filamentation inducer project, strain DRC41, OD650, 48 h (AID 1152).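 Note: E. coli MC1000 strain DRC41 lacking acrAB efflux pump and sulA.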 Conditions: E. coli DRC41 (acrAB sulA), higher = more signal, called active from +8 up or from −8 down.
Test [2] can be described thus: small-molecule binders of probe aLefty1, primary screen, biochemical, small-molecule microarray, 635/667 nm fluorescence (AID 1153).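 Note: score merges spot fluorescence with signal-to-noise ratio from the scanned slide images.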 Conditions: higher = more signal.
A short description of test [3]: PSAC antagonists in infected red cells, primary screen, cell-based, P. falciparum Indochina, OD700, 1 h (AID 1154). Conditions: P. falciparum Indochina infected RBC osmotic lysis, higher = more signal, called active from +8 up or from −8 down.
Test [4] is described as follows: PSAC antagonists in infected red cells, primary screen, cell-based, P. falciparum Indochina, OD700, 2 h (AID 1155).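 Note: lysis reports solute entry through the parasite surface anion channel PSAC; channel blockers reduce lysis of infected cells.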 Conditions: P. falciparum Indochina infected erythrocytes, osmotic lysis OD700; higher = more signal, called active from +8 up or from −8 down.
Test [5] in a line: osmotic lysis modulators in infected erythrocytes, primary screen, PSAC antagonist project, cell-based, P. falciparum Indochina, OD700, 3 h (AID 1156). Conditions: higher = more signal, called active from +8 up or from −8 down.
Test [6] is described as follows: PSAC antagonists in infected red cells, primary screen, cell-based, P. falciparum Indochina, OD700, 18 h (AID 1157). Conditions: P. falciparum Indochina infected erythrocytes, osmotic lysis OD700, 18 h; higher = more signal, called active from +8 up or from −8 down.
Test [7] is described as follows: modulators of S6 phosphorylation in cells, primary screen, cell-based, A549, cytoblot, luminescence, serum-stimulated (AID 1158).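 Note: serum-stimulated A549 lung adenocarcinoma cells; signal is phosphorylated S6 detected by cytoblot immunostaining with HRP secondary.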 Conditions: A549 phospho-S6 cytoblot, 5 h, higher = more signal.
The target of test [8] is NADPH oxidase 2 (Homo sapiens) (UniProt P04839). In words: NOX2-dependent H2O2 signal modulators, primary screen, NOX inhibitor project, cell-based, HEK293-NOX2, PMA-stimulated, Amplex Red fluorescence (AID 1159). Note: test concentration not given here. Conditions: 45 min, higher = more signal, called active from +8 up or from −8 down.
Sequence of NADPH oxidase 2 (Homo sapiens) (P04839 whole entry, looked up): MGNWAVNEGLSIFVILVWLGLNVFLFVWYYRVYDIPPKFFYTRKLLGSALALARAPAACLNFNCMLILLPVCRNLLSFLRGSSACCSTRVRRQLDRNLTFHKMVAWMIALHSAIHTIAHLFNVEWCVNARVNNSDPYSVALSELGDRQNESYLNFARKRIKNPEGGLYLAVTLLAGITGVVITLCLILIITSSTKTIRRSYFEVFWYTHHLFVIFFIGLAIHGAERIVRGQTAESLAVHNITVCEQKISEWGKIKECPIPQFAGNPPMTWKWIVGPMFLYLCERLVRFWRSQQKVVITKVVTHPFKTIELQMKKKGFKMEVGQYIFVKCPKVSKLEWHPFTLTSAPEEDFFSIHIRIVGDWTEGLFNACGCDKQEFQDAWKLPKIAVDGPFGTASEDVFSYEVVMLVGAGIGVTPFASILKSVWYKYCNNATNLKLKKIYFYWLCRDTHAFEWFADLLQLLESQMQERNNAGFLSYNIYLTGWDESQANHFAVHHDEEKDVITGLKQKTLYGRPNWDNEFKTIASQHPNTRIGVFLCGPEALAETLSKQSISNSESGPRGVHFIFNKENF
For test [9], the target named is NADPH oxidase 4 (Homo sapiens) (UniProt Q9NPH5). The test can be described thus: NOX4-dependent H2O2 signal modulators, primary screen, NOX inhibitor project, cell-based, HEK293-NOX4, tetracycline-induced, Amplex Red fluorescence (AID 1160). Conditions: 45 min, higher = more signal, called active from +8 up or from −8 down.
Sequence of NADPH oxidase 4 (Homo sapiens) (Q9NPH5 whole entry, looked up): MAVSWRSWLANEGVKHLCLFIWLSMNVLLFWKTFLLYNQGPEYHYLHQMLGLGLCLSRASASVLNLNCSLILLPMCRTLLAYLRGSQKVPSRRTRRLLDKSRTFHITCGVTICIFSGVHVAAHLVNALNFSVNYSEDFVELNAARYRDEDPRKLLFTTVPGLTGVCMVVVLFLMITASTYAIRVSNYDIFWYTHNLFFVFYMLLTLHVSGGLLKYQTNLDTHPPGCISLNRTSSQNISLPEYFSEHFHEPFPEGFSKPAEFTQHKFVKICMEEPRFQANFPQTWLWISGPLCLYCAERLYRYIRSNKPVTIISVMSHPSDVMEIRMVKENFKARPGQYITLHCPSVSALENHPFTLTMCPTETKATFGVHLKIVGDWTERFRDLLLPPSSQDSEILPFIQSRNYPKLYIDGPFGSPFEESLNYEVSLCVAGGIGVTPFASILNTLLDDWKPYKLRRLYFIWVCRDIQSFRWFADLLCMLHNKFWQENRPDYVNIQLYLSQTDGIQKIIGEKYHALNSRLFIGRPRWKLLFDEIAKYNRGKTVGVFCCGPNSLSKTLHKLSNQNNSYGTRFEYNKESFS
Test [10] addresses NADPH oxidase 5 (Homo sapiens) (UniProt Q96PH1). In words: NOX5-dependent H2O2 signal modulators, primary screen, NOX inhibitor project, cell-based, HEK293-NOX5, Amplex Red fluorescence (AID 1161). Conditions: HEK293-NOX5, ionomycin, 45 min, higher = more signal.
The nature of test [11]: A549 cell viability effects, profiling panel, calcein-AM fluorescence, 48 h, basal (AID 1162). Note: test concentration not given here. Conditions: higher = more signal.
Test [12] in a line: adipocyte viability effects, profiling panel, cell-based, 3T3-L1 adipocytes, calcein-AM fluorescence, 48 h, basal (AID 1163). Note: test concentration not given here. Conditions: 3T3-L1 adipocytes viability, higher = more signal.
Test [13] can be described thus: HepG2 cell viability effects, profiling panel, calcein-AM fluorescence, 48 h, basal (AID 1164). Note: test concentration not given here. Conditions: higher = more signal.
The nature of test [14]: MM1S cell viability effects, profiling panel, calcein-AM fluorescence, 48 h, basal (AID 1165).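 Note: viability of MM1S multiple myeloma cells under basal unstimulated conditions; test concentration not given here.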 Conditions: higher = more signal.
Test [15] is described as follows: basal RPMI8226 viability, no added stimulus, profiling panel, cell-based, calcein-AM fluorescence, 48 h, PK04 Diversity Set (AID 1166).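 Note: cells grown under basal conditions without added stimulus; test concentration not given here.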 Conditions: RPMI8226 myeloma viability, higher = more signal.
Test [16] in a line: basal HepG2 mitochondrial membrane potential changes, profiling panel, cell-based, JC-1 fluorescence, 24 h, 100 nL compound (AID 1167). Note: test concentration not given here. Conditions: higher = more signal.
Test [17] can be described thus: basal 3T3-L1 adipocyte mitochondrial potential changes, profiling panel, cell-based, JC-1 fluorescence, 3T3-L1 adipocytes, 24 h, 100 nL compound (AID 1168). Note: test concentration not given here. Conditions: JC-1 mitochondrial fluorescence, higher = more signal, called active from +8 up or from −8 down.
Test [18] is described as follows: basal RPMI8226 mitochondrial membrane potential changes, profiling panel, cell-based, JC-1 fluorescence, 24 h, 100 nL compound (AID 1169). Note: test concentration not given here. Conditions: RPMI8226 myeloma, JC-1 mitochondrial potential fluorescence, higher = more signal.
The nature of test [19]: basal MM1S mitochondrial membrane potential changes, profiling panel, cell-based, JC-1 fluorescence, 24 h, 100 nL compound (AID 1170). Note: test concentration not given here. Conditions: higher = more signal.
Test [20] in a line: A549 lung cancer cell viability effects, profiling panel, resazurin fluorescence, 24 h, PK04 Diversity Set (AID 1171). Note: test concentration not given here. Conditions: higher = more signal, called active from +8 up or from −8 down.

SMILES strings stand for the structures. Activity calls are given as the source filed them.

Sequence of NADPH oxidase 5 (Homo sapiens) (Q96PH1 whole entry, looked up): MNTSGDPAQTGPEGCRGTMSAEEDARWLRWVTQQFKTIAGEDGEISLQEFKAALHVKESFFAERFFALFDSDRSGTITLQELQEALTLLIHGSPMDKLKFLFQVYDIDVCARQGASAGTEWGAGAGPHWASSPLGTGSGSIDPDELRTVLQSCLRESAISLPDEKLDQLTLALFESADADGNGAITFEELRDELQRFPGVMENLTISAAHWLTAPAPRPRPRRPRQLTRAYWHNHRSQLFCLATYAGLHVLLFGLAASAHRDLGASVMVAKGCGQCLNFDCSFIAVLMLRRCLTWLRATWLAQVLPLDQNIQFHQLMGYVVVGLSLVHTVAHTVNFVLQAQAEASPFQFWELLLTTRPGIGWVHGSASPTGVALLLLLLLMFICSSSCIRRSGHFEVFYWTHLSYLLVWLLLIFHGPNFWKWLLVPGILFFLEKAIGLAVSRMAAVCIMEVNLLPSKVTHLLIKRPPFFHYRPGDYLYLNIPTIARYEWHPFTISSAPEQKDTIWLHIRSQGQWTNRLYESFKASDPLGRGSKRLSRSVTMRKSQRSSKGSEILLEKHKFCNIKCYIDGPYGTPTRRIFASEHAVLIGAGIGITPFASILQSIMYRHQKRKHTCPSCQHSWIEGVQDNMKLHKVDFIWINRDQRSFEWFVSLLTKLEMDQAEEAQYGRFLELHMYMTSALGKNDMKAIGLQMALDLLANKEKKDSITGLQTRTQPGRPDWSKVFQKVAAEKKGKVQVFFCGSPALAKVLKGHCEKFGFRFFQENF

Consider `CCOC(=O)CCN1C(=O)[C@H]2[C@H]3[C@H](O)[C@H](O)CC(=NOCc4ccccc4)[C@H]3CC[C@H]2C1=O`, for which the z-score in test [1] was 1.02 (inactive); in test [3], 3.06 (inactive); in test [4], 0.939 (inactive); in [5], -0.35 (inactive); in test [6], 0.451 (inactive); in test [7], -0.578. For the same compound, the z-score in test [8] is -0.43 (inactive); in [9], 0.622 (inactive); in test [10], 0.279; in test [11], 0.14; in test [12], -1.08; in test [13] it was -0.416. Moreover, the z-score in [14] is 0.0807; in [15] it was -0.273; in [16], 0.239; in test [17] it was 0.392 (inactive); in test [18] it was -0.508; in test [19] it was -1.22. Moreover, in test [20], the z-score is -0.553 (inactive). This compound also registered a composite z-score in [2] of 0.914.

For the compound `O=c1n(Cc2cc3c(cc2Cl)OCO3)c(=O)n2n1CC[C@@H]1C(=NOCc3ccccc3)[C@H]3O[C@H]3[C@@H](O)[C@@H]12`, the z-score in test [1] was 0.112 (inactive); in test [3], 0.99 (inactive); in test [4], -1.13 (inactive); in test [5] it was 0.434 (inactive); in [6], -2.49 (inactive); in test [7], 1.63. The z-score in test [8] was -0.641 (inactive); in test [9] it was 0.153 (inactive); in [10] it was 0.615; in test [11] it was 0.7; in [12], -0.362; in test [13] it was 0.941. Besides, the z-score in test [14] is -0.64; in test [15], 0.341; in test [16], 1.1; in test [17] it was 0.218 (inactive); in [18] it was 0.185; in [19], 0.178. The z-score in [20] is -1.11 (inactive). Further, the composite z-score in test [2] was -0.055.

Regarding `COc1cccc([C@@H]2Oc3ccc(OC)cc3C(=O)[C@H]2O)c1`, the z-score was -0.542 (inactive) in test [1]; 4.92 (inactive) in [3]; -0.384 (inactive) in [4]; 1.13 (inactive) in [5]; -1.28 (inactive) in test [6]; 2.08 in test [7]. Moreover, the z-score is -2.25 (inactive) in [8]; -1.51 (inactive) in [9]; -1.77 in [10]; 0.0549 in test [11]; 0.856 in [12]; -2.24 in test [13]. In addition, the z-score is -2.89 in [14]; -2.25 in [15]; -2.31 in test [16]; -0.0174 (inactive) in [17]; 1.04 in [18]; -0.27 in test [19]. In test [20], the z-score is -0.214 (inactive). Besides, the composite z-score in test [2] is -0.101.

In the case of `CCOC(=O)[C@H](CC(C)C)NC(=O)CCC1CC(OC(=O)NCc2cccc3ccccc23)CC2(CCCC(COC(=O)NCCOc3ccccc3)O2)O1` (stereo not given in full), the z-score was 0.288 (inactive) in [1]; -1.67 (inactive) in test [3]; -0.658 (inactive) in test [4]; -2.05 (inactive) in [5]; -0.391 (inactive) in test [6]; -0.305 in test [7]. Besides, the z-score in test [8] is 0.711 (inactive); in test [9], 0.635 (inactive); in test [10], 0.534; in test [11], 2.15; in test [12], 0.519; in test [13] it was 0.335. Moreover, the z-score in test [14] is -1.32; in test [15], -0.273; in [16], 1; in [17] it was 0.661 (inactive); in test [18], -0.763; in test [19], -0.985. For the same compound, the z-score in test [20] was 1.33 (inactive). Moreover, the composite z-score in test [2] was -0.372.

Turning to `COc1ccc(O[C@@H]2[C@H](O)CO[C@H]2C=Cc2ccccc2)cc1`, the z-score in [1] is -0.164 (inactive); in [3], 1.65 (inactive); in test [4], -0.518 (inactive); in [5], -0.433 (inactive); in test [6] it was -0.323 (inactive); in test [7], 0.243. The z-score is 0.335 (inactive) in test [8]; -0.426 (inactive) in test [9]; -0.102 in test [10]; 0.576 in test [11]; 0.759 in test [12]; 0.898 in test [13]. Besides, the z-score in [14] is -0.418; in [15], -0.483; in [16], 0.364; in test [17], 0.0785 (inactive); in test [18], 0.868; in test [19] it was -0.121. In test [20], the z-score is -1.44 (inactive). In addition, the composite z-score in test [2] is -0.237.

On to `CC(C)CON=C1C[C@@H](O)[C@@H](O)[C@@H]2[C@@H]3C(=O)N(Cc4ccc5c(c4)OCO5)C(=O)[C@@H]3CC[C@H]12`, for which the z-score is -0.135 (inactive) in test [1]; 1.22 (inactive) in [3]; 0.32 (inactive) in test [4]; 0.337 (inactive) in [5]; 0.108 (inactive) in test [6]; -0.27 in test [7]. Also, the z-score in test [8] is -0.378 (inactive); in [9] it was 1.02 (inactive); in test [10], -0.146; in test [11] it was -0.223; in test [12], -0.503; in [13], -0.479. Also, the z-score in [14] is 0.119; in test [15], -1.15; in test [16], 0.174; in test [17], -0.589 (inactive); in test [18], 0.704; in test [19] it was -0.146. Further, in test [20], the z-score was 0.56 (inactive). Moreover, the composite z-score in [2] is -0.198.

Turning to `C#CCCCON=C1[C@H]2CCn3c(=O)n(-c4ccccc4)c(=O)n3[C@H]2[C@H](O)[C@@H]2O[C@H]12`, the z-score was 0.555 (inactive) in [1]; 0.116 (inactive) in test [3]; -1.22 (inactive) in test [4]; 0.43 (inactive) in test [5]; -2.27 (inactive) in test [6]; 3.11 in test [7]. For the same compound, the z-score in test [8] was -0.858 (inactive); in [9], 0.137 (inactive); in test [10], 0.607; in test [11], -0.212; in [12] it was 0.356; in test [13], 1.09. In addition, the z-score in test [14] was 0.0128; in [15], -0.352; in test [16], 0.85; in test [17] it was 0.182 (inactive); in [18], 1.03; in test [19], -0.61. Further, the z-score in [20] was -1.39 (inactive). The composite z-score in [2] is -0.19.

Consider `CCO[C@H](c1cc(OC)cc([N+](=O)[O-])c1OC)[C@H](C)C=CCC(=O)OC`, for which the z-score is 0.722 (inactive) in test [1]; 0.905 (inactive) in [3]; -0.222 (inactive) in test [4]; -0.361 (inactive) in test [5]; 0.148 (inactive) in test [6]; -0.168 in [7]. Also, the z-score in [8] was -0.295 (inactive); in test [9], 0.276 (inactive); in [10] it was 0.893; in [11], 1.23; in [12] it was -0.629; in [13], 0.381. The z-score in [14] is 1.02; in [15], 0.799; in test [16] it was 0.879; in test [17], 0.269 (inactive); in [18] it was 0.752; in test [19], -0.929. Further, the z-score in [20] was -0.625 (inactive). For the same compound, the composite z-score in test [2] was -0.202.

(Values after PubChem BioAssay.)
